Data reported in PubChem BioAssay AID623939 (Vanderbilt Specialized Chemistry Center, 2012).
Calls of active or inactive are those of the source.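 Rule for the calls: active = a compound whose calcium signal at the M5 receptor changes in step with its dose; inactive = the rest.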

target: Muscarinic acetylcholine receptor M5 (Homo sapiens) (UniProt P08912); assay: human M5 muscarinic receptor PAM counter-screen, SAR follow-up, selectivity assay for M4 PAM optimization project, CHO cells, Fluo-4 calcium, ACh EC20 (AID 623939); conditions: CHO hM5 cells, ACh EC20 potentiation; series mostly up to 30 µM
Sequence (P08912 whole entry, looked up): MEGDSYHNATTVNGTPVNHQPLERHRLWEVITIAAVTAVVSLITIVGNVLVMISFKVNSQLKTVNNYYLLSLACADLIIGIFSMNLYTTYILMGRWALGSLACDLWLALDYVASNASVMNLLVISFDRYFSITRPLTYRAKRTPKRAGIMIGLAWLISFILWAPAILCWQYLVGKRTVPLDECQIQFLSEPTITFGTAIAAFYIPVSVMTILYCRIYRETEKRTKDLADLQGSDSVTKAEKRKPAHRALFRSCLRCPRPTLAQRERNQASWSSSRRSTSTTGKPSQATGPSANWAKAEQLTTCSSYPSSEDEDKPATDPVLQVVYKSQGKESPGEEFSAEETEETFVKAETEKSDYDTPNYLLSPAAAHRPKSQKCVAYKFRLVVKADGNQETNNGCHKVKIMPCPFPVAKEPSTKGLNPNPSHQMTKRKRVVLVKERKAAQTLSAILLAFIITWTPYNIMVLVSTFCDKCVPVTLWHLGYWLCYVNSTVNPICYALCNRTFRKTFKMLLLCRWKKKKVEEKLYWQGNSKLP

Compound	outcome
Cc1nc2sc(C(=O)NCc3nccs3)c(N)c2c(C)c1Cl	inactive
Cc1nc2sc(C(=O)NCc3ccncn3)c(N)c2c(C)c1Cl	inactive
Cc1nc2sc(C(=O)NCc3ccncc3)c(N)c2c(C)c1Cl	inactive
Cc1nc2sc(C(=O)NC3CC3)c(N)c2c(C)c1Cl	inactive
Cc1nc2sc(C(=O)NCc3cccnc3)c(N)c2c(C)c1Cl	inactive
COc1ccc(C)c2sc(NC(=O)c3ccncc3)nc12	inactive
Cc1nc2sc(C(=O)NCCc3ccncc3)c(N)c2c(C)c1Cl	inactive
Cc1nc2sc(C(=O)NCc3cccc(F)c3F)c(N)c2c(C)c1Cl	inactive
Cc1nc2sc(C(=O)NCc3ccccc3)c(N)c2c(C)c1Cl	inactive
Cc1nc2sc(C(=O)NCc3ccc4c(c3)OCO4)c(N)c2c(C)c1Cl	inactive
